# From PubChem BioAssay (NCATS)
# Values joined by “and” are separate entries in the source; they are usually repeats but may differ in a detail not shown here. Identical values can stand only once. Unmarked numbers belong to inactive results. Records with an inconclusive call do not appear. Active and inactive are the calls of the source. Unless noted, no rule for the calls is given here.
# How the values were obtained:
# [1] = qHTS assay to identify inhibitors of the type 1 interferon - major histocompatibility complex class I in skeletal muscle: Counter screen cell viability and HiBit confirmation (AID 1347412; active = well fitted inhibition curve with a large enough effect; also: potency is read from the fitted curve at half-maximal effect; as to activity change, negative = inhibition: % is scaled to controls: 0 for no effect and ±100 for the full control effect; as to all read-outs here: nearly all actives have a fitted effect of over 60% in size); details: iHSKM muscle cells + IFN-b, HiBiT or CellTiter-Glo, 24 h; for activity change, negative = inhibition: at 45.9 µM (top of the series)
# Outline: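 Luminescence read-out: Nano-Glo HiBiT lytic signal from C-terminally HiBiT-tagged HLA-B in CRISPR-edited human myoblasts, plus CellTiter Glo ATP as viability counter screen. IFN-beta 4.0 ng/ml; 24 hrs treatment at 37 C, 5% CO2.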
# [2] = target: Nuclear receptor subfamily 1 group I member 2 (Rattus norvegicus) (UniProt Q9R1A7); experiment: qHTS assay for small molecule activators of the rat pregnane X receptor (rPXR) signaling pathway (AID 651751); details: rPXR reporter cells, luciferase (One-Glo), 24 h; also: 0% is about no effect
# Chain of Nuclear receptor subfamily 1 group I member 2 (Rattus norvegicus) (Q9R1A7 whole entry, looked up): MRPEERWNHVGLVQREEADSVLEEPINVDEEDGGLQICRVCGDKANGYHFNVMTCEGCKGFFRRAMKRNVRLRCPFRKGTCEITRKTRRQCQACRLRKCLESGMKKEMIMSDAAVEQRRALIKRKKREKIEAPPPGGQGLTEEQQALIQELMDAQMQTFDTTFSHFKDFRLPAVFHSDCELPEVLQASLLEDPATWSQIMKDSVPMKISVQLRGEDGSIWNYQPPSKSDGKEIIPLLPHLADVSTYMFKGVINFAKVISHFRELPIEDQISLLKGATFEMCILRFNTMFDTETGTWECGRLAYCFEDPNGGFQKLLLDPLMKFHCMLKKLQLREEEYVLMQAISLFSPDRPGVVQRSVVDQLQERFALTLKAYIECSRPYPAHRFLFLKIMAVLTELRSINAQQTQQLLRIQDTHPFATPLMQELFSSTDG
# [3] = qHTS assay for small molecule activators of the human pregnane X receptor (PXR) signaling pathway (AID 720659); details: DPX-2 HepG2 CYP3A4-luciferase, 24 h; series mostly up to 92.3 µM; also: 0% is about no effect
structure (smiles),measurement,setting,value
COc1cc(NCc2ccc3nc(N)nc(N)c3c2C)cc(OC)c1OC,"activity change, negative = inhibition",[1]; HiBiT,-7.08%
same,"activity change, negative = inhibition",[1]; Viability,-0.467%
Nc1nc(N)c2nc(CNc3ccc(C(=O)NC(CCC(=O)O)C(=O)O)cc3)cnc2n1 (stereo unspecified),max response,[2],-7.99%
same,outcome,[3],inactive
C[C@@H](NCCCc1cccc(C(F)(F)F)c1)c1cccc2ccccc12,"activity change, negative = inhibition",[1]; HiBiT,14%
same,"activity change, negative = inhibition",[1]; Viability,-23.6%
N[C@@H](Cc1ccc(O)c(O)c1)C(=O)O,max response,[2],-10%
same,outcome,[3],inactive
Cc1noc(NS(=O)(=O)c2ccc(N)cc2)c1C,outcome,[3],inactive
O=C(O)c1cc(=O)[nH]c(=O)[nH]1,max response,[2],-3.54%
same,outcome,[3],inactive
COc1ccc2cc3[n+](cc2c1OC)CCc1cc2c(cc1-3)OCO2,max response,[2],6.2%
same,outcome,[3],inactive
CN(C)c1ccc(C(=C2C=CC(=[N+](C)C)C=C2)c2ccc(N(C)C)cc2)cc1,Potency,[1]; HiBiT,9.91 µM (active)
same,Potency,[1]; Viability,9.91 µM (active)
same,outcome,[3],inactive
NNC(=O)c1ccncc1,max response,[2],6.47%
same,outcome,[3],inactive
COc1cc2ncnc(Nc3cccc(Cl)c3)c2cc1OC,"activity change, negative = inhibition",[1]; Viability,-9.03%
Cc1cc(NS(=O)(=O)c2ccc(N)cc2)no1,max response,[2],3.86%
same,outcome,[3],inactive
CC1=NN(c2ccccc2)C(=O)C1,max response,[2],3.89% and 0.779%
Cc1ccnc2c1NC(=O)c1cccnc1N2C1CC1,max response,[2],-6.61%
same,outcome,[3],inactive
COc1cc2nc(N3CCCN(C)CC3)nc(NC3CCN(Cc4ccccc4)CC3)c2cc1OC,Potency,[1]; Viability,22.2 µM (active)
OC(Cn1cncn1)(Cn1cncn1)c1ccc(F)cc1F,max response,[2],4.95%
